Source: PubChem BioAssay (Sanford-Burnham Center for Chemical Genomics)
CYP2C19 act = increases human CYP2C19 enzyme activity; P33261; activation factor at 5 µM; AID 1025; 96,000 tested, under 10 active; recombinant CYP2C19, luciferin-H EGE luminescence; hits give high values; 0 = fully inhibited enzyme, 1 = untreated enzyme;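 active means activation factor of at least 2 at 5 µM in the primary screen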;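 further: 0 = wells with 2.5 mM tranylcypromine and 1 = vehicle-only wells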
CYP2C9 activ = CYP2C9 (human) activation. P11712. recombinant CYP2C9, luciferin-H conversion, luminescence; hits give high values; factor 1 = untreated enzyme, 0 = blocked. activation factor at 5 µM. actives 1.4% (n = 96,000). AID 1024;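 active means activation factor of 2 or more for CYP2C9 at a 5 µM dose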;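 further: 0 = sulfaphenazole-blocked wells and 1 = vehicle-only wells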
Target sequence (P11712 whole entry, looked up): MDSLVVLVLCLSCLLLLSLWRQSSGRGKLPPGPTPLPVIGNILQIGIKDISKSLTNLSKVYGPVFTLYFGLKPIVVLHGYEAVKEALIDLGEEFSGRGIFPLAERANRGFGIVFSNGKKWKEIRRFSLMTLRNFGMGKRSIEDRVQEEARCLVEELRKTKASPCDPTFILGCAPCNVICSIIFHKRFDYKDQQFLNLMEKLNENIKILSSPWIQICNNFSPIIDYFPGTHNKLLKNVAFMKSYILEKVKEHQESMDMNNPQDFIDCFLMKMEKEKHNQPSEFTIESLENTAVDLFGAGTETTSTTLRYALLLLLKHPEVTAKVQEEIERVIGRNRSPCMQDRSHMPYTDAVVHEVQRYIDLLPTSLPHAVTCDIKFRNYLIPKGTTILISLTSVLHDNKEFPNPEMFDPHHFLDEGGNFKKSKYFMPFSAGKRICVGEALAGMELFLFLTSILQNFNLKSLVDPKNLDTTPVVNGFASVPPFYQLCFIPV
CYP2C19 inh = inhibitors of human CYP2C19 | actives 21% (n = 96,000) | P33261 | CYP2C19 Supersomes, luciferin-H EGE luminescence, 30 min | inhibition, % at 5 µM | AID 778;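 active means CYP2C19 inhibition above a set limit at 5 µM in the primary screen, cut at about 50% in these data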;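 further: plate controls were negative control wells for no effect and 2.5 mM tranylcypromine positive control for full effect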
CYP2C9 inh = human CYP2C9 inhibition; P11712; CYP2C9 Supersomes, luciferin-H conversion, luminescence; inhibition, % at 5 µM; actives 20% (n = 96,000);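 active means blocking of liver enzyme CYP2C9 beyond about 50% at 5 µM, limit read from the data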
Numbers without * were called inactive. A selection: hits, their analogues and other compounds. The true share with any hit is near 31%.

What do the screens show for `CCOc1cc2[nH]c(=O)n(CCCC(=O)NCc3ccco3)c(=O)c2cc1OCC`?
CYP2C19 act: 1.1; CYP2C9 activ: 0.9; CYP2C19 inh: -5.7; CYP2C9 inh: 6.4

How did CC(=O)C1=C(C)NC(SCC(=O)c2ccc(C)cc2)=C(C#N)C1c1ccco1 (stereo not given) do in these assays?
CYP2C19 act: 0; CYP2C9 activ: 0; CYP2C19 inh: 99.0*; CYP2C9 inh: 96.0*

What do the screens show for `Cc1cc(C)n(CC2CC(=O)N(c3ccc(Cl)c(Cl)c3)C2=O)n1` (stereo not given)?
CYP2C19 act: 0; CYP2C9 activ: 0.2; CYP2C19 inh: 98.8*; CYP2C9 inh: 76.8*

Results for C=CCn1c(N)c(-c2nc3ccccc3n2C)sc1=S ?
CYP2C19 act: 0.6; CYP2C9 activ: 0.1; CYP2C19 inh: 44.4; CYP2C9 inh: 86.4*

Results for CSC1=N/C(=C\c2ccc(Br)o2)C(=O)S1 ?
CYP2C19 act: 0.8; CYP2C9 activ: 0.9; CYP2C19 inh: 21.0; CYP2C9 inh: 9.3

What do the screens show for `O=C1C(NS(=O)(=O)c2cccs2)=C(N2CCN(c3cccc(C(F)(F)F)c3)CC2)C(=O)c2ccccc21`?
CYP2C19 act: 0.7; CYP2C9 activ: 0.5; CYP2C19 inh: 30.6; CYP2C9 inh: 52.4*

What do the screens show for `Cc1onc(-c2ccccc2)c1C(=O)N1CCN(C/C=C/c2ccccc2)CC1`?
CYP2C19 act: 1; CYP2C9 activ: 0.9; CYP2C19 inh: 4.7; CYP2C9 inh: 13.5

Results for Cc1cc(C)c2cc(CN(CC3CCCO3)S(=O)(=O)c3ccc4c(c3)OCCO4)c(=O)[nH]c2c1 (stereo not given) ?
CYP2C19 act: 0.6; CYP2C9 activ: 0.3; CYP2C19 inh: 35.8; CYP2C9 inh: 72.6*

What do the screens show for `O=C1CC(c2ccccc2)CC(O)=C1C=NC1CCCC1` (stereo not given)?
CYP2C19 act: 0.2; CYP2C9 activ: 0.8; CYP2C19 inh: 79.0*; CYP2C9 inh: 16.3

What do the screens show for `c1ccn(-c2ncnc3sc4c(c23)CCCC4)c1`?
CYP2C19 act: 0; CYP2C9 activ: 0.7; CYP2C19 inh: 96.4*; CYP2C9 inh: 34.5

Results for CCOc1ccc(-c2nc(C#N)c(NCc3ccc4c(c3)OCO4)o2)cc1 ?
CYP2C19 act: 1.1; CYP2C9 activ: 0.7; CYP2C19 inh: -11.8; CYP2C9 inh: 27.6

Results for C=CCN1C(=O)/C(=C2\SC(N3CCOCC3)=NC2=O)c2cc(Br)ccc21 ?
CYP2C19 act: 0.7; CYP2C9 activ: 1.1; CYP2C19 inh: 27.7; CYP2C9 inh: -11.9

Results for CCN(CC)S(=O)(=O)c1cccc(-c2nnc(SCCOc3ccccc3C)o2)c1 ?
CYP2C19 act: 0.1; CYP2C9 activ: 1.6; CYP2C19 inh: 90.4*; CYP2C9 inh: -64.7

What do the screens show for `CCn1nnc(-c2ccccc2NC(=O)C(F)(F)F)n1`?
CYP2C19 act: 0.3; CYP2C9 activ: 0.7; CYP2C19 inh: 70.2*; CYP2C9 inh: 25.6

Results for COc1ccc(C(=O)COC(=O)Cn2nnc3ccccc32)cc1Br ?
CYP2C19 act: 1.1; CYP2C9 activ: 1.2; CYP2C19 inh: -7.0; CYP2C9 inh: -19.8

What do the screens show for `c1ccc(-n2ncc3c(NCc4cccnc4)ncnc32)cc1`?
CYP2C19 act: 0.8; CYP2C9 activ: 0.3; CYP2C19 inh: 16.3; CYP2C9 inh: 68.7*

What do the screens show for `CN(C)CCNc1oc(COc2ccc(-c3ccccc3)cc2)nc1C#N`?
CYP2C19 act: 0.8; CYP2C9 activ: 0.8; CYP2C19 inh: 22.9; CYP2C9 inh: 15.6

What do the screens show for `Cc1cc(C)cc(-n2nnnc2SCC(=O)Nc2nc(-c3ccc(F)cc3)cs2)c1`?
CYP2C19 act: 0.8; CYP2C9 activ: 2.2*; CYP2C19 inh: 23.3; CYP2C9 inh: -124.5

How did COc1ccc(CNc2cc([N+](=O)[O-])ccc2OC)cc1 do in these assays?
CYP2C19 act: 0.5; CYP2C9 activ: 0.3; CYP2C19 inh: 52.4*; CYP2C9 inh: 74.7*

Results for COc1ccc(-n2nnnc2SCC(=O)Nc2nnc(C)s2)cc1 ?
CYP2C19 act: 0.8; CYP2C9 activ: 0.5; CYP2C19 inh: 15.9; CYP2C9 inh: 54.2*

How did COc1cc2[nH]c(=S)nc(NCCCOC(C)C)c2cc1OC do in these assays?
CYP2C19 act: 0.9; CYP2C9 activ: 0.9; CYP2C19 inh: 11.4; CYP2C9 inh: 11.2

How did Cc1ccc2nc(-c3ccc(NC(=O)c4ccco4)cc3)[nH]c2c1 do in these assays?
CYP2C19 act: 0.6; CYP2C9 activ: 0.7; CYP2C19 inh: 39.9; CYP2C9 inh: 34.3

What do the screens show for `Cc1ccccc1OCc1nnc(SCc2cc(=O)[nH]c3ccccc23)o1`?
CYP2C19 act: 1; CYP2C9 activ: 0.9; CYP2C19 inh: 4.6; CYP2C9 inh: 13.7

Results for Nn1c(SCC(=O)NCc2ccc3c(c2)OCO3)nnc1C1CC1 ?
CYP2C19 act: 0.9; CYP2C9 activ: 0.7; CYP2C19 inh: 11.3; CYP2C9 inh: 28.9

What do the screens show for `COC(=O)Nc1c(-c2ccccc2)nc2ccc(C)cn12`?
CYP2C19 act: 1; CYP2C9 activ: 1; CYP2C19 inh: 3.4; CYP2C9 inh: 4.2

How did COC(=O)c1nnn(CC(=O)Nc2cccc(Cl)c2C)c1C(=O)OC do in these assays?
CYP2C19 act: 0.1; CYP2C9 activ: 0.6; CYP2C19 inh: 89.5*; CYP2C9 inh: 44.8

How did CC(C)(C)n1nnnc1C(c1cccnc1)N(Cc1ccccc1)Cc1cccs1 (stereo not given) do in these assays?
CYP2C19 act: 0.5; CYP2C9 activ: 0.4; CYP2C19 inh: 47.6; CYP2C9 inh: 60.7*

How did CCn1c2ccccc2c2cc(NC(=O)CSc3nnc(-c4ccccc4)o3)ccc21 do in these assays?
CYP2C19 act: 0.1; CYP2C9 activ: 0.2; CYP2C19 inh: 94.9*; CYP2C9 inh: 77.7*

What do the screens show for `CCC1CCCCN1CCCNC(=O)CC1Oc2ccc(C)cc2NC1=O` (stereo not given)?
CYP2C19 act: 1; CYP2C9 activ: 0.9; CYP2C19 inh: -3.2; CYP2C9 inh: 5.0

Results for C=CCc1ccc(OCCOc2cccc3ccc(C)nc23)c(OC)c1 ?
CYP2C19 act: 0.6; CYP2C9 activ: 2.1*; CYP2C19 inh: 36.1; CYP2C9 inh: -107.4

What do the screens show for `CCc1nc(N2CCCC(C)C2)c2oc3ccccc3c2n1` (stereo not given)?
CYP2C19 act: 0.6; CYP2C9 activ: 0.6; CYP2C19 inh: 40.1; CYP2C9 inh: 35.6

Results for CN(C)/C=N/c1c(C#N)cnn1-c1ccccc1 ?
CYP2C19 act: 0.5; CYP2C9 activ: 1.2; CYP2C19 inh: 46.4; CYP2C9 inh: -15.5

How did CS(=O)(=O)N1N=C(c2ccccc2)CC1c1cccs1 (stereo not given) do in these assays?
CYP2C19 act: 0.5; CYP2C9 activ: 0.8; CYP2C19 inh: 54.8*; CYP2C9 inh: 24.4

What do the screens show for `CCCOc1ccc(C2C(=O)N(C3CCCCCC3)CC(=O)N2Cc2ccco2)cc1OC` (stereo not given)?
CYP2C19 act: 1; CYP2C9 activ: 0.7; CYP2C19 inh: 4.1; CYP2C9 inh: 27.3

What do the screens show for `Cc1ccc(S(=O)(=O)N(CCC#N)CCN2CCCC2)cc1`?
CYP2C19 act: 0.9; CYP2C9 activ: 0.9; CYP2C19 inh: 12.7; CYP2C9 inh: 8.5
